# Screening data as filed in PubChem BioAssay.
# D3 antag: D3 dopamine receptor (human) antagonism | max response, negative = inhibition, % | P35462 | 360,000 compounds, 2.5% hits | D3R cells, DiscoveRx beta-arrestin luminescence, antagonist mode; hits give low values; in the data active means max response below about -50%; inconclusive means no clear call, values can overlap the other calls; further: on the % scale 0 is the no-effect control and ±100 the full control effect
# Target sequence (P35462 whole entry, looked up): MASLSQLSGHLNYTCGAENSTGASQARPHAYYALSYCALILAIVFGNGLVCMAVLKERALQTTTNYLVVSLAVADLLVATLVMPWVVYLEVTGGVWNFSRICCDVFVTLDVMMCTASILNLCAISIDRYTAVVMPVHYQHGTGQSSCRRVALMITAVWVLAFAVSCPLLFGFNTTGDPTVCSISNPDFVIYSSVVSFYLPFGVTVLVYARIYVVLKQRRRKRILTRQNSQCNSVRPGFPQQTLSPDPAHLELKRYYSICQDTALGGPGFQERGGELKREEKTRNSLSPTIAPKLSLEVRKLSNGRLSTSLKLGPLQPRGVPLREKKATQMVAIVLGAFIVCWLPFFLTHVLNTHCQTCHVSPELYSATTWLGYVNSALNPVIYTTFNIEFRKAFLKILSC
#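 Cells plated overnight at 1500 cells/well, then exposed to library compounds with dopamine controls for 90 minutes at 37 degrees C. DiscoveRx reagent added for 30–60 minutes at room temperature; luminescence read, quantitative HTS format.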
# TDP1 cell CPT: growth inhibition of DT40 Tdp1-/-;hTDP1 cells with camptothecin (screen for TDP1 inhibitors); chicken DT40 Tdp1-/-;hTDP1 cells + 20 nM CPT, ATP luminescence, 48 h; Potency, µM (series often up to 46.2 µM), for the others: at the top dose activity change, negative = growth inhibition, most hits filed as inhibitors; 420,000 compounds, 12% hits; AID 686979; further: potency means the concentration at half of the fitted maximal effect; on the % scale 0 is the no-effect control and ±100 the full control effect; nearly all actives have a fitted effect of over 55% in size
#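 Cell growth measured by CellTiter-Glo luminescence after a minimum 48 h, 37 C compound exposure with 20 nM CPT in Tdp1-knockout DT40 cells stably expressing hTDP1, seeded 400/well; qHTS titration format.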
# ClpP mod: qHTS Assay for Activators of ClpP; Potency, µM (series often up to 57.5 µM), for the others: at the top dose activity change, negative = active; ATP-dependent Clp protease proteolytic subunit (Bacillus subtilis (strain 168)), P80244; 340,000 compounds, 1.9% hits; purified B. subtilis ClpP, FRET peptide cleavage, 20 min; AID 651965, 2013; active means well fitted falling curve with a large enough effect; inconclusive means small, poorly fitted or top-dose-only effect; inactive means no such curve, though single readings can be large or run the other way; further: potency means the concentration at half of the fitted maximal effect; the source files actives as falling curves though it sought activators and does not explain the sign; nearly all actives have a fitted effect of over 65% in size
# Target sequence (P80244 whole entry, looked up): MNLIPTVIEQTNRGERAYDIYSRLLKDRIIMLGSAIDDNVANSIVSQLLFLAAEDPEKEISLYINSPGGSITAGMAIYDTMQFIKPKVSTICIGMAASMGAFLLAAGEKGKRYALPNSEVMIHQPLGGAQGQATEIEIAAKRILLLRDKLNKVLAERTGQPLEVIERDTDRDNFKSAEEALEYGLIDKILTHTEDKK
#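 FRET quenching reversal measured ClpP activation: 10 microg/mL B. subtilis ClpP at pH 8 with the FRET-FV decapeptide, read at 430 nm after 320 nm excitation. The 20-min minus 0-min signal was scaled between DMSO/no-enzyme wells and ADEP (5.8 microM final).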
# DRD3 agonist: activates the human D3 dopamine receptor. P35462. D3R DiscoveRx beta-arrestin cells, luminescence, 90 min. max activation, %. 410,000 compounds, 0.58% hits. AID 652048; in the data active means max activation above about 30%; further: 0% is about no effect
#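 Cells at 1500/well, incubated overnight, then treated with pinned compounds (dopamine as control) for 90 min at 37 degrees C. DiscoveRx reagent added for 30 - 60 minutes at room temperature; luminescence read.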
# IL-1B inflam inh: inhibitors of inflammasome signaling (IL-1 beta secretion); 360,000 compounds, 4.7% hits; THP-1 LPS/ATP IL-1B secretion, AlphaLISA, 16 h; hits give low values; AID 743279; activity change, % at 57.5 µM; in the data active means activity change below about -50%; inconclusive means mostly about -30% to -49%; further: on the % scale 0 is the no-effect control and ±100 the full control effect
#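 THP-1 cells pretreated 1 hr with compounds (up to 57.5 uM final), then stimulated with LPS (250 ng/mL final) plus ATP (1.25 mM final); secreted IL-1B measured by AlphaLISA after 16 hr, decreased signal indicating inhibition.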
# DT40 TDP1 no CPT: qHTS for Inhibitors of human tyrosyl-DNA phosphodiesterase 1 (TDP1): qHTS in cells in absence of CPT; 420,000 compounds, 15% hits; DT40 Tdp1-/- hTDP1 cells, no CPT, ATP luminescence, 48 h; Potency, µM (doses to about 46.2 µM), inactives show at the highest dose activity change, negative = growth inhibition, actives largely listed as inhibitors; further: potency means the concentration at half of the fitted maximal effect; on the % scale 0 is the no-effect control and ±100 the full control effect; nearly all actives have a fitted effect of over 55% in size
#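 Readout: luminescence from CellTiter-Glo after 30 min in the dark at RT. Cells: DT40 Tdp1-/- with stable hTDP1, 400/well. Exposure: compounds alone, ≥48 hr, 37 °C.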
# Active calls of the source: *; ? = inconclusive; / = no result shown. Shown are actives, neighbours in structure and some others; about 21% of the full set was active somewhere. Unless noted, the call rests on the fitted dose curve; in most records, active means well fitted inhibition curve with a large enough effect; inconclusive means small, poorly fitted or top-dose-only effect; inactive means flat fitted curve, though single readings scatter.
SMILES,D3 antag,TDP1 cell CPT,ClpP mod,DRD3 agonist,IL-1B inflam inh,DT40 TDP1 no CPT
O=C(c1cccc(Cl)c1)N1CCC(=O)N([C@H](COCc2ccccc2)Cc2ccccc2)CC1,4,?,-2%,3,?,18µM*
O=[N+]([O-])c1ccc(NN=Cc2cc(Br)ccc2O)nc1,?,2.6µM*,/,-17,105,1.3µM*
Cc1ccccc1NC(=O)Cn1c(=O)n(Cc2ccc3c(c2)OCO3)c(=O)c2ccccc21,/,-24%,-1%,-2,/,16µM*
c1csc(-c2ccc3ccccc3n2)c1,21,-8%,14µM*,11,16,-34%
Cc1ccc(C(=O)CCC(=O)N2CCN(C/C=C/c3ccccc3)CC2)cc1,0,?,-1%,0,4,21µM*
c1ccc2c(c1)Sc1ccccc1N2CCN1CCCC1,/,?,/,-10,/,?
C[C@]12c3[nH]c4cc(-c5ccco5)ccc4c3CCN1C(=O)[C@@H](CC(=O)NCCN1CCOCC1)C[C@@H]2C(=O)N1CCCCC1,-4,-28%,4%,-19,0,?
CCC(C)n1c(SCc2ccccc2)nc2ccsc2c1=O (configuration not stated),-17,?,?,-11,3,21µM*
O=C(Nc1cc(Cl)ccc1-n1cncn1)c1ccco1,1,-6%,-1%,2,-9,11%
COC(=O)c1c(-c2ccc(Cl)cc2)noc1N1CCN(c2ccccc2OC)CC1,/,?,1%,28,/,?
Clc1ccc(NCc2cccnc2)cc1,-7,-6%,-3%,-8,-7,2%
COc1ccccc1CNC(=O)COC(=O)c1ccc2c(=O)n3c(nc2c1)CCCCC3,11,1%,-7%,-4,-8,7%
COC(=O)c1c(NC(=O)c2ccc(Br)s2)sc2c1CCC2,30,?,-1%,30*,-6,-8%
CCCCNS(=O)(=O)c1cccc(NC(=O)[C@@H]2O[C@H](CO)[C@@H](O)[C@H]2O)c1,2,-2%,1%,1,0,9%
CC1(C(=O)NCc2cccs2)Cc2c(-c3cccc(C(F)(F)F)c3)ccnc2O1 (configuration not stated),4,3.3µM*,-2%,-9,62,2.9µM*
Cc1oc2ccc(O)c(CN3CCCC3)c2c1C(=O)Nc1cccc(Cl)c1C,/,16µM*,1%,3,/,21µM*
COc1cc(O)c(C(C)=O)c(CC(=O)O)c1,25,-1%,-2%,2,-6,-12%
O=C1C(Cc2ccccc2)Nc2ncnc(N3CCCCC3)c2N1Cc1ccc(Br)cc1 (configuration not stated),-99*,?,-7%,-46,?,?
COc1ccc(C(CCNCc2ccc(F)cc2)c2ccc(F)cc2)cc1 (configuration not stated),-12,?,-3%,-11,-28,?
CCc1ccc(CNC(=O)c2ccc3c(c2)nc2n3CCC(C)C2)cc1 (configuration not stated),/,-28%,-1%,-17,/,?
CCOC(=O)C1CCN(C(=O)Cn2c(-c3cccs3)cc3cc(Cl)ccc32)CC1,/,15µM*,35µM*,3,/,21µM*
CCc1nn(C(CC)C(=O)NCc2cccc(OC)c2OC)c(=O)c2cc3occc3n12 (configuration not stated),-5,21µM*,-3%,-5,-13,18µM*
O=S(=O)(NCCNC/C=C/c1ccc(Br)cc1)c1cccc2cnccc12,/,19µM*,/,/,/,24µM*
COc1ccc(OCc2cc(C(=O)NC(C)Cc3cnccn3)no2)c(Cl)c1 (configuration not stated),-19,?,0%,13,18,-29%
CC(C)c1ccc(NC2CCCN(C(=O)CC3CCCC3)C2)cc1 (configuration not stated),18,21µM*,2%,-3,-5,10µM*
SMILES,D3 antag,TDP1 cell CPT,ClpP mod,DRD3 agonist,IL-1B inflam inh,DT40 TDP1 no CPT
Cn1c(SCc2c(F)cccc2Cl)nnc1-c1cccs1,-18,-10%,-3%,-5,-16,?
COc1ccc(Nc2oc(/C=C/c3cccc(OC)c3)nc2C#N)cc1,/,18µM*,?,2,/,?
COc1ccc([C@@H]2[C@@H]3C(=O)N(C(C)(C)C)C(=O)[C@@H]3[C@]3(Cc4ccccc4)C(=O)N(c4ccc(C)cc4)C(=O)N23)cc1,19,?,-2%,14,15,-1%
COc1ccc(C(=O)NCCS(=O)(=O)NCc2ccccc2OC)cc1,21,-14%,/,7,-4,-19%
O=c1[nH]c2ccccc2c2cn(-c3ccccc3)nc12,7,-3%,-2%,-27,?,?
O=C(Nc1ccc(S(=O)(=O)Nc2nccs2)cc1)c1ccc(=O)[nH]c1,9,11%,/,-2,6,9%
O=C(c1cccc(NS(=O)(=O)c2ccc(Br)cc2)c1)N1CCCCC1,14,5%,1%,1,24,-1%
O=C(CSc1nc2ccccc2nc1N1CCOCC1)N1CCN(c2ccccc2)CC1,12,21µM*,-1%,0,-27,12µM*
O=C(Nc1ccc(N2CCCC2)cc1)c1cccc(-c2cc3ccccc3oc2=O)c1,-13,16µM*,1%,-4,-23,23µM*
COc1ccc(Cl)cc1NC(=O)CSc1nnc2[nH]c(=O)cc(C)n12,/,19%,-3%,-22,/,-6%
COc1cccc(NC(=O)COC(=O)C2C3CC4OC(=O)C2C4C3)c1 (configuration not stated),8,13%,/,7,-3,10%
COc1ccc(-c2nc3cc(C)ccc3cc2CN(C(=O)c2cccs2)C2CC2)cc1OC,/,?,/,/,/,13µM*
Cn1ccc(CC(=O)N2CCC(N3CCC(C(=O)N4CCCC4)CC3)CC2)c1,-7,-4%,/,0,-9,-8%
